Several values for one entry are separate records, joined by “and”; a condition that tells them apart may be missing. Equal entries are not always repeated. A number with no mark means an inactive call. Activity calls are given as the source filed them. Unless noted, calls come from the whole dose curve; as a rule, active = well fitted curve in the direction sought with a large enough effect; inconclusive = small, poorly fitted or top-dose-only effect, or another doubt; inactive = no such curve, though single readings can be large; an effect the other way counts as inactive or inconclusive.

A short description of assay [1]: qHTS assay for small molecule activators of the p53 signaling pathway (AID 651743; active = well fitted activation curve with a large enough effect in the signal ratio, not every such curve was filed as active; inconclusive = small, poorly fitted or top-dose-only effect, or a change in a side signal; the % refers to the signal ratio; note: potency is the fitted concentration of half-maximal effect; for activation: % of control where 0% means no effect). Conditions: HCT-116 p53RE-bla, beta-lactamase FRET ratio, 16 h; activation: hits give high values. In short, it runs like this:
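p53RE-bla HCT-116 cells with a stably integrated beta-lactamase reporter under p53 response elements were plated, rested 5 hours at 37 C/5% CO2, then exposed to compounds in DMSO for 16 hours at 37 C. LiveBLAzer B/G FRET substrate was read after 2 hours at room temperature.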

Assay [2] can be described thus: qHTS assay for cell viability of HEK293 cells (AID 743288). For max response: % is set by controls: 0 for no effect and ±100 for the full control effect. Note: nearly all actives have a fitted effect of over 50% in size. Note: potency is the fitted concentration of half-maximal effect. Conditions: ATP luminescence (CellTiter-Glo), 18 h; max response: hits give low values. In short, it runs like this:
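Luminescent ATP quantitation served as the viability read-out. Cells (parental HEK293, 2,000/well) received compounds after at least 5 h at 37 C and were exposed for 18 h before a 30 min room-temperature reagent step.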
Background: qHTS replaces the single test concentration by a dilution series.

Assay [3] can be described thus: Cell Viability - LYMP2-004 (AID 966). Note: nearly all actives have a fitted effect of over 65% in size. Note: potency is the fitted concentration of half-maximal effect. In short, it runs like this: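 Acute toxicity is scored as a concentration-dependent drop in intracellular ATP, quantified by luciferase luminescence, in human lymphoblastoid cells exposed to compound for 24 hr. AC50 derives from Hill-equation modelling.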
A short description of assay [4]: Cell Viability - LYMP2-022 (AID 987). Note: nearly all actives have a fitted effect of over 55% in size. Note: potency is the fitted concentration of half-maximal effect. Put shortly:
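Acute toxicity in a human lymphoblastoid line is scored as decreased intracellular ATP after 24 hr compound treatment at 37 C. ATP is measured by CellTiter-Glo luminescence; curves are fitted with the Hill equation to give AC50.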

Assay [5] is described as follows: Cell Viability - LYMP2-024 (AID 988).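 Note: cells exposed to compound for 24 hr at 37 °C; nearly all actives have a fitted effect of over 60% in size.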 Note: potency is the fitted concentration of half-maximal effect. Put shortly:
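Acute toxicity is measured as concentration-dependent loss of intracellular ATP in a human lymphoblastoid line treated 24 hours at 37 C. Luciferase luminescence quantifies ATP; AC50 values come from standard Hill-equation modelling.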

Assay [6] is described as follows: Cell Viability - LYMP2-026 (AID 989).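 Note: cells exposed to compound for 24 h at 37 °C; nearly all actives have a fitted effect of over 50% in size.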 Note: potency is the fitted concentration of half-maximal effect. Put shortly: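 Concentration-dependent loss of intracellular ATP in human lymphoblastoid cells after 24 hr at 37 C, quantified by luciferase luminescence. AC50 derived from standard Hill equation.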
In assay [7] the target is Estrogen receptor (Homo sapiens) (UniProt P03372). The assay can be described thus: qHTS assay for small molecule antagonists of estrogen receptor alpha signaling (AID 588513; active = well fitted curve in the direction sought with a large enough effect in the signal ratio, with a control signal flat, not every such curve was filed as active; inconclusive = small, poorly fitted or top-dose-only effect, or effect the other way, or a change in a side signal; inactive = no such curve, though single readings can be large or run the other way; the % refers to the signal ratio; note: potency is the fitted concentration of half-maximal effect). Put shortly: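 Antagonist-mode qHTS in ER-alpha-UAS-bla HEK 293 cells: compound titration, 0.5nM estradiol for 18 h, CCF4 fluorescence, Hill-derived IC50.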
Sequence of Estrogen receptor (Homo sapiens) (P03372 whole entry, looked up): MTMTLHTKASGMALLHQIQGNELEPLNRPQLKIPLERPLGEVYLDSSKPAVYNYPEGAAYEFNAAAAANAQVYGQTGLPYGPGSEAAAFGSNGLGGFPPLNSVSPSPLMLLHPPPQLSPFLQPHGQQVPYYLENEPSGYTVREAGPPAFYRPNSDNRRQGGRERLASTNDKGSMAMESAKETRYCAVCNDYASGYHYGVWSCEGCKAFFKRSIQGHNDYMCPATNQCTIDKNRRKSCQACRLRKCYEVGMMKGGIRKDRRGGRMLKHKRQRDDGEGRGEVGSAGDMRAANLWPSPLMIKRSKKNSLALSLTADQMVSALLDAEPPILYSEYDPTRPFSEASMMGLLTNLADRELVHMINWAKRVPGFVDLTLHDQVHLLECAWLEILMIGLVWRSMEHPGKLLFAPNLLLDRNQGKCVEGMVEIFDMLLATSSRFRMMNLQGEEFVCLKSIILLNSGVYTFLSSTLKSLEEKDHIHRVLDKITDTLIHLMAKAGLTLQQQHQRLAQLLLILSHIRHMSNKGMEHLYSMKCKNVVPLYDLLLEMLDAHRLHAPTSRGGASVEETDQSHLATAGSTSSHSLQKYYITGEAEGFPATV
Assay [8] deals with Peroxisome proliferator-activated receptor delta (Homo sapiens) (UniProt Q03181). The assay can be described thus: qHTS assay for small molecule agonists of peroxisome proliferator-activated receptor delta signaling (AID 588534; calls by dose curve;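 note: 0% = DMSO basal wells and 100% = positive control agonist at 10 µM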). In short, it runs like this:
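Reporter cells were plated and held 5 hrs at 37 C before compounds were added. After 18 hrs at 37 C, CCF4 dye was loaded for 2 hrs at RT and fluorescence measured.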

Assay [9] is described as follows: qHTS assay for small molecule disruptors of the mitochondrial membrane potential - 1 hr assay (AID 651754; calls by dose curve; note: nearly all actives have a fitted effect of over 35% in size; note: potency is the fitted concentration of half-maximal effect). In short, it runs like this: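 Steps: seed HepG2 cells and let attach overnight; pin-transfer compound or vehicle; incubate 1 hr at 37C; add Mito-MPS dye for 30 min; read two-channel fluorescence for monomer and aggregate forms.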
Assay [10] can be described thus: Cellular Toxicity (caspase-3) SK-N-SH (AID 661).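 Note: 0% = DMSO basal and 100% = 10 µM staurosporine.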 Put shortly:
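Caspase 3/7 activation is measured as a luminescence increase from aminoluciferin released by substrate cleavage in SK-N-SH cells after 16 hr compound treatment; values are AC50 from concentration-response curves.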

Assay [11] addresses Nuclear receptor ROR-gamma (Homo sapiens) (UniProt P51449). The assay can be described thus: qHTS assay for small molecule antagonists of the retinoid-related orphan receptor gamma (ROR-gamma) signaling pathway (AID 651802). Note: nearly all actives have a fitted effect of over 60% in size. Note: potency is the fitted concentration of half-maximal effect. In short, it runs like this:
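Antagonism is scored as a fall in luminescence from a RORE-luciferase reporter in CHO cells expressing ROR under a TET-inducible promoter, measured 16hr after doxycycline induction in the presence of compound.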

A short description of assay [12]: Cellular Toxicity (caspase-3) H-4-II-E (AID 663).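 Note: cells exposed to compound for 16 hr before readout.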 The conditions noted are these: H-4-II-E rat hepatoma, scaled: DMSO 0%, 100 µM tamoxifen 100%; at 92.2 µM (top of the series). In short, it runs like this: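 Luminescence from caspase-cleaved aminoluciferin substrate, read 20 min after reagent addition, reports caspase 3/7 activation in rat H-4-II-E cells after 16 hr compound exposure. Normalized to DMSO (basal) and 100 uM tamoxifen (100%); AC50 from Hill fits.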

The nature of assay [13]: MultiTox-Fluor Cytotoxicity Assay - LYMP1-002 - Dead Cells (AID 960). Note: nearly all actives have a fitted effect of over 60% in size. Note: potency is the fitted concentration of half-maximal effect. In short, it runs like this:
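Acute cytotoxicity in a human lymphoblastoid line is scored as rising dead-cell protease signal after 16 hr exposure at 37 C, measured fluorometrically (485/520).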

Sequence of Nuclear receptor ROR-gamma (Homo sapiens) (P51449 whole entry, looked up): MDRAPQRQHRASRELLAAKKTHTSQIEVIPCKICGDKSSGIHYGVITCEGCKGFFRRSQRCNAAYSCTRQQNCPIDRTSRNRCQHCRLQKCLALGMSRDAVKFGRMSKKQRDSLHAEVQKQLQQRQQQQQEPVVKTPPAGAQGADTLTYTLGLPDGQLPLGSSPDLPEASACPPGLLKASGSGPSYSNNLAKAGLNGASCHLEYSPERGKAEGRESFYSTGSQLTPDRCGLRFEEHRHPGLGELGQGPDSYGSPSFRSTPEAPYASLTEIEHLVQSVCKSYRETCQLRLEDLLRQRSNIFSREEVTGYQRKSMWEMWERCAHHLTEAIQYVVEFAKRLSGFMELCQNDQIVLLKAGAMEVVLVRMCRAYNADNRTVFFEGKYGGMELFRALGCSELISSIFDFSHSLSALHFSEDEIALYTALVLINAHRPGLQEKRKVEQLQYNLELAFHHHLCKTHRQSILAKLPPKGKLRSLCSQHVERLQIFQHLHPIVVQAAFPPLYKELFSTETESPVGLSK
Sequence of Peroxisome proliferator-activated receptor delta (Homo sapiens) (Q03181 whole entry, looked up): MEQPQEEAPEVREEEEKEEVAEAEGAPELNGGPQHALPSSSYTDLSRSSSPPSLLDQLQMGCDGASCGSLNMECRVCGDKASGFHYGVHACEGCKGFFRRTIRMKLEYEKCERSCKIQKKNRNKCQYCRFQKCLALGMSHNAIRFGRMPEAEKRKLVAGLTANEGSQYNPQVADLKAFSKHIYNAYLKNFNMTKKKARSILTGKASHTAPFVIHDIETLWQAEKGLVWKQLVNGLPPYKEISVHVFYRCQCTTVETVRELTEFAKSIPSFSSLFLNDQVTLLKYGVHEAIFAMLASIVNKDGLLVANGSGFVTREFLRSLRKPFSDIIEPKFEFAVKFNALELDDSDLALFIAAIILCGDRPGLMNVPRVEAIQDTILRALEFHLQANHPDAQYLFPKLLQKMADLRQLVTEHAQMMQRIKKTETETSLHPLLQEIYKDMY

`Cc1ccc(O)cc1C`: in [1], the activation was -0.374%. For the same compound, in assay [2], the max response is 6.02%.
`OC(c1ccc(Cl)cc1)(c1ccc(Cl)cc1)C(Cl)(Cl)Cl`: the Potency entry in assay [3], in [4], in [5], in assay [6], in assay [7] and in assay [9] was “inactive” throughout. For the same compound, in [8], the compound was classed as inactive. For the same compound, the max response in assay [2] was 0.684% and -14.8%.
With `[CH3][Hg][Cl]`, in assay [10], the compound was classed as inactive. Also, the Potency was 3.98 µM (active) in assay [3]; 2.51 µM (active) in [4]; 2 µM (active) in [5]; 5.01 µM (active) in assay [6]; 39.8 µM [inconclusive] (active) in assay [7]; 21.1 µM (active) in [9]. Also, the results for the Potency in assay [11] and in assay [2] were 6.68 µM (active) and 39.8 µM (active), respectively.
Consider `c1ccc2cc3c(cc2c1)-c1cccc2cccc-3c12`, for which the call in assay [10] was inactive. The caspase-3 activation in assay [12] is 0.959%. In addition, the Potency result in assay [13], in assay [3], in assay [4], in assay [5], in assay [6] and in [7] was “inactive” each time. The Potency result in assay [9] and in assay [11] was “inactive” each time. Also, the Potency in assay [1] is 6.31 µM (active) and 8.91 µM (active). In addition, the max response in assay [2] is 4.38% and -18.8%.
On to `Oc1c(Br)c(Br)c(Br)c(Br)c1Br`, for which the outcome in [10] and in [8] was inactive. For the same compound, in [12], the caspase-3 activation is 10.1%. Moreover, the Potency entry in assay [13], in assay [3], in [4], in [5] and in assay [6] was “inactive” each time. The Potency in assay [7] is 39.8 µM [inconclusive] (active); in assay [9], 33.5 µM (active). The max response in assay [2] is -15.8%.
Take `[Cd+2].[Cl-].[Cl-]`: the result in [10] was inactive. For the same compound, the caspase-3 activation in [12] was -2.46%. Also, in assay [13], the Potency result is “inactive”. Further, the figures for the Potency in assay [4], in assay [7] and in assay [11] were 39.8 µM (active), 44.7 µM [inconclusive] (active) and 3.35 µM (active), respectively. In assay [1], the activation is -8.9%.
As for `C[C@@H]1CC[C@@]2(OC1)O[C@H]1[C@@H](O)[C@H]3[C@@H]4CC[C@H]5C[C@@H](O[C@@H]6O[C@H](CO)[C@H](O[C@@H]7O[C@H](CO)[C@@H](O)[C@H](O[C@@H]8OC[C@@H](O)[C@H](O)[C@H]8O)[C@H]7O[C@@H]7O[C@H](CO)[C@@H](O)[C@H](O[C@@H]8O[C@H](CO)[C@@H](O)[C@H](O)[C@H]8O)[C@H]7O)[C@H](O)[C@H]6O)[C@H](O)C[C@]5(C)[C@H]4CC[C@]3(C)[C@H]1[C@@H]2C`, the outcome in assay [10] was inactive. In assay [12], the caspase-3 activation is -3.54%. For the same compound, the Potency is 12.6 µM (active) in [3]; 15.8 µM (active) in assay [4]; 12.6 µM (active) in assay [5]; 15.8 µM (active) in assay [6]; 8.91 µM [inconclusive] (active) in [7]; 26.6 µM (active) in [9]. In addition, the Potency in assay [2] is 25.1 µM (active).
With `N#CC(Cl)Cl`, in assay [12], the caspase-3 activation was 0.178%. Further, the Potency entry in assay [13], in [3] and in assay [9] was “inactive” throughout. Further, the compound was classed as inactive in assay [8]. The results for the Potency in assay [1], in assay [11] and in assay [2] were 39.8 µM (active), 33.5 µM (active) and 14.1 µM (active), respectively.
`C(=NC1CCCCC1)=NC1CCCCC1`: the result in assay [10] and in assay [8] was inactive. Also, the caspase-3 activation in [12] is 91.9% (active). For the same compound, the Potency entry in assay [7] and in assay [9] was “inactive” each time. Moreover, the activation in assay [1] was 5%. The Potency in assay [11] is 18.8 µM (active).
On to `COP(=O)(OC)O/C(=C\Cl)c1cc(Cl)c(Cl)cc1Cl`, for which the compound was called inactive in [10] and in assay [8]. The caspase-3 activation in assay [12] is 2.54%. The Potency entry in assay [13] and in assay [7] was “inactive” throughout. The activation in assay [1] was -0.853%. Further, in assay [2], the max response was -7.38%.
Turning to `FC(F)(F)c1ccc(Cl)cc1`, the call in [10] and in assay [8] was inactive. The caspase-3 activation in [12] is 1.12%. In addition, the Potency result in assay [13], in assay [3], in assay [4], in [5], in assay [6] and in assay [7] was “inactive” throughout. For the same compound, the Potency result in assay [9] and in assay [11] was “inactive” each time. Moreover, the activation in assay [1] was -2.63% and 1.33%. Further, the max response in [2] is -1.88% and 4.63%.
In the case of `O=[N+]([O-])c1ccccc1Cl`, the max response in assay [2] is -0.622% and -10.4%.
As to `ClC1=C(Cl)C2(Cl)C3C(Cl)C(Cl)CC3C1(Cl)C2(Cl)Cl` (stereo not given), the compound was called inactive in [8]. Also, the activation in [1] was 0.792%. In [11], the Potency was 37.6 µM (active).
Consider `N#CSCSC#N`, for which the caspase-3 activation in assay [12] was -3.87%. The Potency was 10 µM (active) in [13]; 6.31 µM (active) in assay [3]; 5.01 µM (active) in assay [4]; 3.98 µM (active) in assay [5]; 7.94 µM (active) in assay [6]; 25.1 µM (active) in assay [1]. Moreover, the Potency in assay [2] was 28.2 µM (active). Also, the Potency result in assay [9] was “inactive”.
On to `O=[N+]([O-])c1cc(C(F)(F)F)cc([N+](=O)[O-])c1Cl`, for which the caspase-3 activation in assay [12] is 24.4%. Further, the Potency entry in assay [13], in assay [7], in assay [9] and in assay [11] was “inactive” throughout. Also, the Potency in assay [4], in [5] and in [6] was 31.6 µM (active) throughout. The result in assay [8] was inactive.
Take `O=C1C2(Cl)C3(Cl)C4(Cl)C(Cl)(Cl)C5(Cl)C3(Cl)C1(Cl)C5(Cl)C24Cl` (stereo not given): the call in assay [10] and in assay [8] was inactive. Besides, the Potency in [13] is 20 µM (active) and 15.8 µM (active); in assay [3], 39.8 µM (active); in [9], 3.35 µM (active) and 10.6 µM (active); in [11] it was 9.44 µM (active) and 10.6 µM (active). In addition, the Potency entry in [5] is “inactive”. In addition, the max response in assay [2] is -22.6% and -16.2%.
`C#CCO`: the compound was called inactive in assay [10] and in assay [8]. Besides, the caspase-3 activation in assay [12] was 0.354%. Further, the Potency entry in assay [13], in assay [3], in [4], in assay [5], in [6] and in assay [7] was “inactive” in each case. Moreover, the Potency entry in assay [11] is “inactive”. Moreover, in assay [1], the activation is 0.794%.
Regarding `Oc1c(Cl)cc(Cl)cc1Cl`, the activation in assay [1] is -6.01% and -1.45%.

The record behind these values is PubChem BioAssay (NCATS).
